PubChem BioAssay (EPA / NIEHS)
Values joined by “and” are separate entries in the source; they are usually repeats but may differ in a detail not shown here. Identical values can stand only once. Results filed as inconclusive are left out. Some structures have more than one record in an assay (separate samples or runs), and their calls can disagree. Active and inactive are the calls of the source. Rule for the calls, unless noted: active = hit-call score of the fitted dose curve at least 0.9, where 1 is the maximum; inactive = score below 0.9.

How the values were obtained:
[1] = target: Oxysterols receptor LXR-alpha (Homo sapiens) (UniProt Q13133); test: ATG_LXRa_TRANS: Attagene TRANS-FACTORIAL HepG2 Assay for human Liver X Receptor alpha (LXRa) (AID 2282980; active = hit-call score of the fitted dose curve at least 0.9, where 1 is the maximum); conditions: HepG2 Attagene TRANS reporter, LXRa transactivation
Summary of the method: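 In this multiplexed TRANS system, compounds act on HepG2 cells carrying GAL4-UAS reporter units and a receptor-GAL4 fusion for 24 h. Induced reporter RNA is amplified, fluorescently labelled and sized by capillary electrophoresis, with DMSO as baseline.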

[2] = target: Oxysterols receptor LXR-beta (Homo sapiens) (UniProt P55055); test: ATG_LXRb_TRANS: Attagene TRANS-FACTORIAL HepG2 Assay for human Liver X Receptor beta (LXRb) (AID 2282981; active = hit-call score of the fitted dose curve at least 0.9, where 1 is the maximum); conditions: HepG2 Attagene TRANS GAL4-LXRb reporter, mRNA
Summary of the method: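 Gain-of-signal mRNA reporter endpoint, DMSO as negative control. Transiently transfected HepG2 cells carrying the NR-Gal4 chimera and GAL4-UAS reporter units were treated 24 h; transcripts quantified by RT-PCR and capillary electrophoresis fluorescence.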

[3] = target: Hepatocyte nuclear factor 4-alpha (Homo sapiens) (UniProt P41235); test: ATG_HNF4a_TRANS: Attagene TRANS-FACTORIAL HepG2 Assay for human Hepatocyte Nuclear Factor 4 alpha (HNF4a) (AID 2282982; active = hit-call score of the fitted dose curve at least 0.9, where 1 is the maximum); conditions: HepG2 HNF4a transactivation reporter, mRNA readout
Summary of the method: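 Gain-of-signal mRNA induction, relative to DMSO vehicle, was read after 24 h compound treatment of HepG2 cells bearing transfected GAL4-UAS reporters. Detection used RT-PCR, 6-FAM primer extension and capillary electrophoresis.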

[4] = ATG_M_06_TRANS: Attagene TRANS-FACTORIAL HepG2 Assay for M06 Transcription Factor (Internal Marker) (AID 2282983; active = hit-call score of the fitted dose curve at least 0.9, where 1 is the maximum); conditions: HepG2 Attagene TRANS M06 internal marker reporter
Summary of the method: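 Internal-marker background readout from a multiplexed TRANS reporter system in HepG2; 24 h dosing; mRNA induction quantified by RT-PCR plus capillary electrophoresis fluorescence; DMSO as negative control and baseline.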

[5] = ATG_M_32_TRANS: Attagene TRANS-FACTORIAL HepG2 Assay for M32 Transcription Factor (Internal Marker) (AID 2282984; active = hit-call score of the fitted dose curve at least 0.9, where 1 is the maximum;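 note: transcript level of a background control reporter unit measured by RT-PCR and capillary electrophoresis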); conditions: HepG2 Attagene TRANS M32 internal marker reporter
Summary of the method: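 Capillary electrophoresis of 6-FAM-labelled reporter fragments gives the signal; data fitted for gain over DMSO negative control. Source: HepG2 cells bearing transient multiple reporter transcription units, 24 h exposure.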

[6] = target: Transcriptional activator Myb (Homo sapiens) (UniProt P10242); test: ATG_Myb_CIS: Attagene CIS-FACTORIAL HepG2 Assay for human Myeloblastosis (Myb) Proto-Oncogene Transcription Factor (AID 2282986); conditions: HepG2 Attagene CIS-FACTORIAL Myb reporter transcription; actives raise or lower the signal
Summary of the method: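 HepG2, transient MRTU transfection (cis-element promoters, endogenous TF activity), 24 h compound exposure. Readout: reporter mRNA via RT-PCR, 6-FAM labeling, HpaI digest, capillary electrophoresis. Gain/loss fit vs DMSO.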

[7] = target: Nuclear respiratory factor 1 (Homo sapiens) (UniProt Q16656); test: ATG_NRF1_CIS: Attagene CIS-FACTORIAL HepG2 Assay for human Nuclear Respiratory Factor 1 (NRF1) Orphan Gene (AID 2282987); conditions: HepG2 NRF1 cis-element reporter, Attagene multiplex; actives raise or lower the signal
Summary of the method: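 Endogenous NRF1-driven reporter transcription measured in transiently transfected human HepG2 liver cells. Readout: reporter mRNA by RT-PCR and capillary electrophoresis with fluorescence detection, 24 h post-dosing. Gain or loss of signal fitted relative to DMSO baseline.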

[8] = ATG_NFI_CIS: Attagene CIS-FACTORIAL HepG2 Assay for human Nuclear Factor I (NFI) (AID 2282989); conditions: HepG2 cis-regulatory reporter, NFI response element transcription; actives raise or lower the signal
Summary of the method: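 Transfected HepG2 liver cells, exposed 24 h, supplied total RNA for oligo(dT) reverse transcription and reporter-specific PCR. Labelled, HpaI-cut fragments were sized by capillary electrophoresis; DMSO set the baseline for bidirectional fitting.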

[9] = target: Myc proto-oncogene protein (Homo sapiens) (UniProt P01106); test: ATG_Myc_CIS: Attagene CIS-FACTORIAL HepG2 Assay for human Myelocytomatosis (Myc) Proto-Oncogene Transcription Factor (AID 2282990); conditions: HepG2, Attagene cis-reporter transcription factor activity; actives raise or lower the signal
Summary of the method: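 Transiently transfected HepG2 cells bearing cis-promoter reporter units for endogenous transcription factors; 24 h exposure. Reporter mRNA measured by RT-PCR, 6-FAM primer extension, HpaI cut and capillary electrophoresis; bidirectional fit relative to DMSO.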

[10] = ATG_NF_kB_CIS: Attagene CIS-FACTORIAL HepG2 Assay for human Nuclear Factor Kappa B (NF-kB) (AID 2282991); conditions: HepG2 Attagene cis-factorial NF-kB reporter mRNA; actives raise or lower the signal
Summary of the method: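 Read-out: reporter transcript levels quantified by RT-PCR plus capillary electrophoresis of 6-FAM-labelled, HpaI-cut fragments. Transfected HepG2 cells, 24 h compound exposure, endogenous NF-kB-driven cis element; gain or loss scored versus DMSO.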

[11] = ATG_NRF2_ARE_CIS: Attagene CIS-FACTORIAL HepG2 Assay for human Nuclear Factor Erythroid 2 Related Factor 2 (NFR2) response to Antioxidant Response Elements (ARE) (AID 2282992); conditions: HepG2 Attagene ARE/NRF2 reporter, transcription factor activity; actives raise or lower the signal
Summary of the method: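 HepG2 cells transiently transfected with multiplexed cis-element reporter constructs, 24 h after chemical dosing; reporter mRNA quantified by RT-PCR, fluorescent primer extension, HpaI digestion and capillary electrophoresis. Bidirectional fit relative to DMSO.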

[12] = BSK_3C_TissueFactor: BioMAP Diversity Plus: 3C Assay for Tissue Factor Biomarker Activity (AID 2282997); conditions: BioMAP 3C HUVEC, tissue factor biomarker readout; actives raise or lower the signal
Summary of the method: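 Endothelial monolayers (human umbilical vein, primary) are dosed, incubated 24 h, and assayed for Tissue Factor by ELISA; DMSO serves as negative control for bidirectional fitting.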

[13] = BSK_3C_uPAR: BioMAP Diversity Plus: 3C Assay for Urokinase-type plasminogen activator receptor (uPAR) Biomarker Activity (AID 2282998); conditions: BioMAP 3C HUVEC, uPAR biomarker ELISA; actives raise or lower the signal
Summary of the method: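 In this endothelial cell-based assay, human umbilical vein primary cells were treated with chemicals and harvested at 24 h. uPAR was quantified using ELISA, with gains or losses fitted relative to DMSO controls.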

[14] = BSK_3C_VCAM1: BioMAP Diversity Plus: 3C Assay for Vascular cell adhesion molecule 1 (VCAM1) Biomarker Activity (AID 2282999); conditions: BioMAP 3C HUVEC, VCAM1 ELISA, cytokine-stimulated; actives raise or lower the signal
Summary of the method: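 Human umbilical vein endothelial cells (3C system), biomarker read by ELISA 24 h after dosing; bidirectional fit against DMSO baseline. Cytotoxicity tracked by SRB total-protein staining in parallel cultures at biomarker time.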

[15] = target: Glucocorticoid receptor (Homo sapiens) (UniProt P04150); test: ATG_GR_TRANS: Attagene TRANS-FACTORIAL HepG2 Assay for human Glucocorticoid Receptor (GR) (AID 2282978; active = hit-call score of the fitted dose curve at least 0.9, where 1 is the maximum;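 note: activators score as hits since higher reporter transcript over DMSO is fitted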); conditions: HepG2 Attagene TRANS GR reporter, mRNA transcription
Summary of the method: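 Transient MRTU transfection of HepG2 (GAL4-UAS reporters, exogenous NR-GAL4 chimeras), 24 h dosing. Readout: reporter transcript via RT-PCR + capillary electrophoresis fluorescence. Positive direction vs DMSO baseline.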

[16] = target: Nuclear receptor subfamily 4 group A member 2 (Homo sapiens) (UniProt P43354); test: ATG_NURR1_TRANS: Attagene TRANS-FACTORIAL HepG2 Assay for human Nuclear Receptor Related Protein 1 (NURR1) (AID 2282985; active = hit-call score of the fitted dose curve at least 0.9, where 1 is the maximum); conditions: HepG2 Attagene TRANS reporter, mRNA readout
Summary of the method: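 HepG2 / transient MRTU transfection / 24 h compound exposure / RT-PCR + CE fluorescence of reporter mRNA / gain-of-signal vs DMSO.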

[17] = target: Cellular tumor antigen p53 (Homo sapiens) (UniProt P04637); test: ATG_p53_CIS: Attagene CIS-FACTORIAL HepG2 Assay for human p53 Transcription Factor (AID 2282994); conditions: HepG2 p53 cis-element reporter, Attagene mRNA; actives raise or lower the signal
Summary of the method: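 HepG2 cells transiently transfected with cis-regulated multiple reporter transcription units, dosed 24 h. Reporter mRNA measured by RT-PCR, 6-FAM primer extension, HpaI digestion and capillary electrophoresis; bidirectional fit relative to DMSO.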

[18] = target: Bile acid receptor (Homo sapiens) (UniProt Q96RI1); test: ATG_FXR_TRANS: Attagene TRANS-FACTORIAL HepG2 Assay for Farnesoid X Receptor (FXR) (AID 2282979; active = hit-call score of the fitted dose curve at least 0.9, where 1 is the maximum;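 note: hits raise reporter mRNA above DMSO so AC50 marks FXR activation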); conditions: HepG2 Attagene TRANS FXR-GAL4 reporter transcription
Summary of the method: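 After 24 h chemical treatment of transfected HepG2 cells, GAL4-UAS reporter transcripts driven by an exogenous FXR-GAL4 fusion were measured by RT-PCR and capillary electrophoresis. Increases over DMSO were fitted.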

[19] = ATG_Oct_MLP_CIS: Attagene CIS-FACTORIAL HepG2 Assay for human Octamer-Binding Transcription Factor (Oct) (AID 2282993); conditions: HepG2 Attagene cis-factorial Oct reporter, mRNA; actives raise or lower the signal
Summary of the method: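 Using HepG2 cells bearing transfected cis-reporter constructs, mRNA induction was read after 24 h by fluorescent RT-PCR and capillary electrophoresis, with DMSO defining baseline for gain- or loss-of-signal fits.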

Measured: AC50

Chain of Transcriptional activator Myb (Homo sapiens) (P10242 whole entry, looked up): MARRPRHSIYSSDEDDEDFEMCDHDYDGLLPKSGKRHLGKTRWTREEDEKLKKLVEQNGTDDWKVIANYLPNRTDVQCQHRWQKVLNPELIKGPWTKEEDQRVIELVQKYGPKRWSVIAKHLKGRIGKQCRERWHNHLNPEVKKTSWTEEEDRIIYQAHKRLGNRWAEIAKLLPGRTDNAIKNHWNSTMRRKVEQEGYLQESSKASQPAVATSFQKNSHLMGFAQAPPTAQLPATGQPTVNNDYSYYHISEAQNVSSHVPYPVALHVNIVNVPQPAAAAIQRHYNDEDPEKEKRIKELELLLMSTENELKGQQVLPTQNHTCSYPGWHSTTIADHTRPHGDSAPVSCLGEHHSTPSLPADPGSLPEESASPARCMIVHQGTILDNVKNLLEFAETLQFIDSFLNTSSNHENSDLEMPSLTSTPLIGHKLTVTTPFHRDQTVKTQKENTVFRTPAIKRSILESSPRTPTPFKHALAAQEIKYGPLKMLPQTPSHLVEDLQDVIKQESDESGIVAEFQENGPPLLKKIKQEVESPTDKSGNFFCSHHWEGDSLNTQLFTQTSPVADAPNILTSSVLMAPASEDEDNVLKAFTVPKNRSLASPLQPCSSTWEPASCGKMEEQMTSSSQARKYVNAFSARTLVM
Chain of Glucocorticoid receptor (Homo sapiens) (P04150 whole entry, looked up, the tested form may be a part): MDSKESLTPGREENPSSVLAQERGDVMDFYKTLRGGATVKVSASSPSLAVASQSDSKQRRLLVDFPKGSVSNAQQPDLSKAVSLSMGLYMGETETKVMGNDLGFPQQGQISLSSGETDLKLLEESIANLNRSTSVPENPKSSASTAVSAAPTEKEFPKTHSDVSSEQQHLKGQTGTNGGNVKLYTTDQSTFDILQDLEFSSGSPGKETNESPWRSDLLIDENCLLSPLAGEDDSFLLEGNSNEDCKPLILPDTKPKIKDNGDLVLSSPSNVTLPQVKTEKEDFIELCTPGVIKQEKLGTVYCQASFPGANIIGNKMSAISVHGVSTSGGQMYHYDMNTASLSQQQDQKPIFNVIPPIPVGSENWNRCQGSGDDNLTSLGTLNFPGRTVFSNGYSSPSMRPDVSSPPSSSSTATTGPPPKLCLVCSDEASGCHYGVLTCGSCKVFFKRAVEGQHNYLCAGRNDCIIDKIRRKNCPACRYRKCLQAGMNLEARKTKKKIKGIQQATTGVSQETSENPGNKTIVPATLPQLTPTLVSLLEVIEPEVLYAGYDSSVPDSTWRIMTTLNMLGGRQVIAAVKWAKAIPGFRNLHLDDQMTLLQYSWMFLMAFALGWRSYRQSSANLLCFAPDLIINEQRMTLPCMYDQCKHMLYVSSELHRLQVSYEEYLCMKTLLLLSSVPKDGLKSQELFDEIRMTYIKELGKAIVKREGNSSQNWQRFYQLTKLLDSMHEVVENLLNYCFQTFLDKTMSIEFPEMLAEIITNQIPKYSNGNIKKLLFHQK
Chain of Myc proto-oncogene protein (Homo sapiens) (P01106 whole entry, looked up): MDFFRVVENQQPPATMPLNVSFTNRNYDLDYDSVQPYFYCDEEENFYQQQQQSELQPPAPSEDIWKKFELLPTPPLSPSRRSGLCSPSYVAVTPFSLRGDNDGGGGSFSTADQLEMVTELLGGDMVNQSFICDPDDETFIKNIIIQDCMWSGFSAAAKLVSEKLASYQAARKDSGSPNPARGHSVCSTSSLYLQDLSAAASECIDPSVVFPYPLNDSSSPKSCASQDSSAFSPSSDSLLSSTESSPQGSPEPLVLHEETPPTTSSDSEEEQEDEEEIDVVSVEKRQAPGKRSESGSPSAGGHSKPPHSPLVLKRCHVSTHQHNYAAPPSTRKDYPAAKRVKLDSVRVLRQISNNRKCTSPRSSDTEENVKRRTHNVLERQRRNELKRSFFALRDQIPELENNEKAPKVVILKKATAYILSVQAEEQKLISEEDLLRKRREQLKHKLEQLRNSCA
Chain of Nuclear respiratory factor 1 (Homo sapiens) (Q16656 whole entry, looked up): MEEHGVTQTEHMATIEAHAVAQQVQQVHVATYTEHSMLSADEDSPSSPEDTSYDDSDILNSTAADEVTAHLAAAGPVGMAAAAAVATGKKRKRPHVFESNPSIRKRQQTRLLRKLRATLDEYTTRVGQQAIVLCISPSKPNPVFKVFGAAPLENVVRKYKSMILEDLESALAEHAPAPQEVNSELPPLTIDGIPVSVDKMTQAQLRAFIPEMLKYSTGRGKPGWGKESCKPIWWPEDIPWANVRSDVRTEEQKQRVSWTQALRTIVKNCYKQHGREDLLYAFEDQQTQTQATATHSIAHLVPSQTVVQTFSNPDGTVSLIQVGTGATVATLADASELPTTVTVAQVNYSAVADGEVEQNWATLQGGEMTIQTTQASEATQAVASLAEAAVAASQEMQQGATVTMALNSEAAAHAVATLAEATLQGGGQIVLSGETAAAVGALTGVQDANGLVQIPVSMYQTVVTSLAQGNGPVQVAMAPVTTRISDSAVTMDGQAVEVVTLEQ
Chain of Oxysterols receptor LXR-alpha (Homo sapiens) (Q13133 whole entry, looked up, the tested form may be a part): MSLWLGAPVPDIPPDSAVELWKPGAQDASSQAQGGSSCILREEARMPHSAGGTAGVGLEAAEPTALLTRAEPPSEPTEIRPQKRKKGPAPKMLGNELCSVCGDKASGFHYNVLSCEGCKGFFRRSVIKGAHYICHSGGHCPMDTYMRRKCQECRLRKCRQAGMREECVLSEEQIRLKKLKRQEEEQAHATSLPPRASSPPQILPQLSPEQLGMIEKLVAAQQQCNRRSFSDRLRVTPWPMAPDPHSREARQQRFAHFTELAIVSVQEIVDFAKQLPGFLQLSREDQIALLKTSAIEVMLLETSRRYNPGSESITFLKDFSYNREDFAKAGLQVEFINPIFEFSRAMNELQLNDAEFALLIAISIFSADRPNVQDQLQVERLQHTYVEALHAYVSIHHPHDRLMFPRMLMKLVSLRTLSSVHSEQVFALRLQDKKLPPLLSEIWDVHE
Chain of Bile acid receptor (Homo sapiens) (Q96RI1 whole entry, looked up, the tested form may be a part): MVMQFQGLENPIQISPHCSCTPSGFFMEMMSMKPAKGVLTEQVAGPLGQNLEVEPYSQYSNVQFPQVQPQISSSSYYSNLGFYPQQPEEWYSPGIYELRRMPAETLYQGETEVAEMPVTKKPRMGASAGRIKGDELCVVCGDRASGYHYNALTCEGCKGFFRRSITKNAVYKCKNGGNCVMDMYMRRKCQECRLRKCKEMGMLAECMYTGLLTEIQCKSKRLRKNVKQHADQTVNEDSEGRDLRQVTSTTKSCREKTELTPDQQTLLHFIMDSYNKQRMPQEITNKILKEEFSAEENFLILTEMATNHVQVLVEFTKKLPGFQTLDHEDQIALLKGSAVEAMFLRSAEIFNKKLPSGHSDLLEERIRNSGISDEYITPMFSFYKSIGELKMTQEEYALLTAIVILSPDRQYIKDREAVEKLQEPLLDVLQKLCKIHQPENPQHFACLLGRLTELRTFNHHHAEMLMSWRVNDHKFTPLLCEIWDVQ
Chain of Cellular tumor antigen p53 (Homo sapiens) (P04637 whole entry, looked up): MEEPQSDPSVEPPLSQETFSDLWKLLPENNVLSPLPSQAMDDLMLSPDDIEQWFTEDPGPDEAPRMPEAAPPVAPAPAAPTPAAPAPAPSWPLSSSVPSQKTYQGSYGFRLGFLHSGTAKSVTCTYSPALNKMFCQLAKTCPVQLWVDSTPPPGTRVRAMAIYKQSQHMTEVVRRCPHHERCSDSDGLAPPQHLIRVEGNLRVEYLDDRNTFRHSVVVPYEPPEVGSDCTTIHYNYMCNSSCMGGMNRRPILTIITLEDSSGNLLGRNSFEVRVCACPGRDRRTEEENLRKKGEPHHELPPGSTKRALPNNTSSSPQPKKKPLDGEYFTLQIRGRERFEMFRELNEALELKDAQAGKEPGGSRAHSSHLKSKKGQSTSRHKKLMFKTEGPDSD
Chain of Nuclear receptor subfamily 4 group A member 2 (Homo sapiens) (P43354 whole entry, looked up): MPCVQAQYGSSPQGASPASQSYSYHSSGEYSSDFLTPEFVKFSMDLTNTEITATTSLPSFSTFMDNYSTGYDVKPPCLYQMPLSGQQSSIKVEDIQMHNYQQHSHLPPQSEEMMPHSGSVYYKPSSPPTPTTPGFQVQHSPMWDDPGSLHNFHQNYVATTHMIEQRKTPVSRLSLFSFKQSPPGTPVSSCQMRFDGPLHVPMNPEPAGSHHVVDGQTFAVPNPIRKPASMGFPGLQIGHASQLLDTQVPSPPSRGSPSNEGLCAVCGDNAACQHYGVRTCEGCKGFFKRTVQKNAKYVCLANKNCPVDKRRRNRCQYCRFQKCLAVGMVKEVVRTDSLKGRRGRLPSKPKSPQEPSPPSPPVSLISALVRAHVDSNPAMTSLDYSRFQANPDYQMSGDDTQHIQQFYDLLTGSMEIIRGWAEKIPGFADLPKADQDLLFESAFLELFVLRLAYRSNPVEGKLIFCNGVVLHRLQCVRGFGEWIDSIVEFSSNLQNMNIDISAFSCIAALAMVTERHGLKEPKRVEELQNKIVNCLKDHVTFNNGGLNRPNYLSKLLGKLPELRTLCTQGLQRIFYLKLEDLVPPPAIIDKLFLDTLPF
Chain of Hepatocyte nuclear factor 4-alpha (Homo sapiens) (P41235 whole entry, looked up, the tested form may be a part): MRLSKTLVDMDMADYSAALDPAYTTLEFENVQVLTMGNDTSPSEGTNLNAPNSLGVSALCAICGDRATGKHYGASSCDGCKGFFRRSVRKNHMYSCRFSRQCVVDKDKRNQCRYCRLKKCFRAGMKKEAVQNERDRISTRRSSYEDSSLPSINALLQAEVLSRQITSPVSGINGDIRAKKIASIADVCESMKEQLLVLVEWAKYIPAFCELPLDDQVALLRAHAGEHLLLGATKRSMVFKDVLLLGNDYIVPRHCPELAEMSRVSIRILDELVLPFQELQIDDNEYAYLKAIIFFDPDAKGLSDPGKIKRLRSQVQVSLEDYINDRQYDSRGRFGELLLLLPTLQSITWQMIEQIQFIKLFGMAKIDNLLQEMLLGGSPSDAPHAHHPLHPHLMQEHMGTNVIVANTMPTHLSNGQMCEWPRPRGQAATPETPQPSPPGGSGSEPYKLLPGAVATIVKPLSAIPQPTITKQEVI

CCNc1nc(NC(C)C)nc(SC)n1
not listed: [15] | [16] | [17] | [18] | [19]
inactive: all other assays above

Cc1ccccc1[N+](=O)[O-]
not listed: [1] | [2] | [3] | [15] | [16] | [18] | [19]
inactive: all other assays above

CO/C=C(/C(=O)OC)c1ccccc1COc1cccc(C(F)(F)F)n1
active: [16] 29.3 µM | [11] 5.41 µM | [19] 11.5 µM | [12] 10.4 µM | [13] 36.9 µM | [14] 20 µM
not listed: [1] | [2] | [3] | [4] | [15]
inactive: all other assays above

CCSC(=O)N(CC)C1CCCCC1
not listed: [1] | [3] | [4] | [5] | [15] | [16] | [17] | [18]
inactive: all other assays above

CCCCCCCCOC(=O)c1ccccc1C(=O)OCCCCCCCC
not listed: [1] | [2] | [3] | [4] | [15] | [16]
inactive: all other assays above

Cc1cc2c3c(c1)C(c1ccccc1)=N[C@@H](NC(=O)c1ccncc1)C(=O)N3CC2
active: [11] 96.6 µM | [19] 74 µM
not listed: [1] | [2] | [3] | [4] | [10] | [15] | [18]
inactive: all other assays above

C1CC2OC2CC1C1CO1 (centres undefined)
active: [11] 123 µM
not listed: [1] | [2] | [3] | [4] | [15] | [16]
inactive: all other assays above

CN(C)c1nc(=O)n(C2CCCCC2)c(=O)n1C
not listed: [3] | [5] | [10] | [15] | [16] | [17] | [18]
inactive: all other assays above

Sc1ccccc1
active: [11] 66 µM
inactive: [15] | [2] | [4] | [5] | [16] | [6] | [7] | [8] | [9] | [10] | [11] | [19] | [12] | [13] | [14]

Cc1cc(-c2ccc(N)c(C)c2)ccc1N
inactive: [1] | [2] | [3] | [4] | [5] | [16] | [6] | [7] | [8] | [9] | [11] | [19] | [17] | [12] | [13] | [14]
active: [17] 100 µM

Cc1cccc([N+](=O)[O-])c1
not listed: [1] | [2] | [3] | [5] | [15] | [16] | [18] | [19]
inactive: all other assays above

CCOP(=S)(OCC)SCSC(C)(C)C
inactive: [3] | [4] | [5] | [16] | [6] | [7] | [8] | [9] | [11] | [17] | [12] | [13] | [14]
active: [1] 12 µM and 12.9 µM | [2] 20.2 µM and 27.7 µM | [11] 67 µM

O=C(NC(=O)c1cc(F)c(F)cc1Cl)Nc1cc(F)ccc1N1CCC(C(=O)O)CC1
active: [11] 16.5 µM
not listed: [1] | [4] | [5] | [10] | [18]
inactive: all other assays above

CCCCCCCCCC[N+](C)(C)CCCCCCCCCC
active: [7] 100 µM | [9] 7.82 µM | [11] 3.63 µM | [19] 3.99 µM | [17] 100 µM | [12] 4.21 µM | [13] 2.43 µM | [14] 6.12 µM
not listed: [1] | [15]
inactive: all other assays above

O=NN(c1ccccc1)c1ccccc1
active: [11] 78.9 µM
not listed: [1] | [2] | [3] | [5] | [10] | [15] | [16]
inactive: all other assays above
